# Test results from PubChem BioAssay (NCI).
# Compounds without any hit were thinned out: in the full panel of roughly 83,000, 20% have a hit.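 How to read the values: 0–100, growth inhibition (40 = 60% inhibited); 0, no net growth; -100 to 0, cell death (-40 = 40% of starting cells died; -100 = all dead).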 A number with no mark means an inactive call. Activity calls are given as the source filed them. Rule for the calls: active = growth percent below 10; inactive = the rest.
# Columns and labels:
# Experiment in all cases: NCI-60 one-dose screen, 48 h (100 = growth as untreated, 0 = no growth, -100 = all killed)
# Conditions in all cases: 10 µM unless noted
# HCT-15 colon = test system: HCT-15 colon
# HT29 colon = test system: HT29 colon
# SNB-75 CNS = test system: SNB-75 CNS
# SNB-19 CNS = test system: SNB-19 CNS
# U251 CNS = test system: U251 CNS
# PC-3 prostate = test system: PC-3 prostate
# SK-MEL-5 melanoma = test system: SK-MEL-5 melanoma
# UACC-62 melanoma = test system: UACC-62 melanoma
# SK-MEL-28 melanoma = test system: SK-MEL-28 melanoma
# SK-MEL-2 melanoma = test system: SK-MEL-2 melanoma
# EKVX NSCLC = test system: EKVX NSCLC
# SN12C renal = test system: SN12C renal
# UO-31 renal = test system: UO-31 renal
# TK-10 renal = test system: TK-10 renal
# ACHN renal = test system: ACHN renal
# CAKI-1 renal = test system: CAKI-1 renal
# A498 renal = test system: A498 renal
# CCRF-CEM leukemia = test system: CCRF-CEM leukemia
# MOLT-4 leukemia = test system: MOLT-4 leukemia
Compound,growth (HCT-15 colon),growth (HT29 colon),growth (SNB-75 CNS),growth (SNB-19 CNS),growth (U251 CNS),growth (PC-3 prostate),growth (SK-MEL-5 melanoma),growth (UACC-62 melanoma),growth (SK-MEL-28 melanoma),growth (SK-MEL-2 melanoma),growth (EKVX NSCLC),growth (SN12C renal),growth (UO-31 renal),growth (TK-10 renal),growth (ACHN renal),growth (CAKI-1 renal),growth (A498 renal),growth (CCRF-CEM leukemia),growth (MOLT-4 leukemia)
CN1CCN(c2ccc3nc(-c4[nH]ncc4Nc4ncnc5c4OCCCN5)[nH]c3c2)CC1,-64.7% (active),-24.6% (active),-93.1% (active),-46% (active),-55.7% (active),-58.5% (active),-93.4% (active),-74.9% (active),-73.1% (active),-56.1% (active),-59.6% (active),-59.5% (active),-77.3% (active),-62.7% (active),-98.4% (active),-86.2% (active),-95.7% (active),-25.7% (active),-22.5% (active)
CCCCn1c(-c2ccc(O)cc2)cn2c3c(=O)[nH]c(=O)n(C)c3nc12,54.2%,77.6%,53.2%,82.5%,66.7%,68.9%,51.9%,51.2%,74.7%,45.8%,85.9%,78%,70.2%,86.7%,92.6%,86.6%,75.8%,80%,58.6%
COc1ccc(-c2c(-c3nc4ccc(N5CCOCC5)cc4[nH]3)[nH]c(C)c2C(C)=O)cc1,3.79% (active),20.8%,1.76% (active),39.7%,54.3%,48.7%,22.2%,15.7%,45.8%,77.1%,42.1%,52.6%,13.8%,-4.3% (active),34.2%,16.9%,27.2%,43.4%,51.9%
CC1(C)C(=O)CC[C@]2(C)[C@H]3C(=O)C=C4[C@@H]5C[C@@](C)(C(=O)NCCNCCN)CC[C@]5(C)CC[C@@]4(C)[C@]3(C)CC[C@@H]12,99.4%,98%,-29.7% (active),98.4%,88.3%,90.4%,96.8%,98.1%,104%,121%,105%,86%,76.8%,147%,104%,92.5%,101%,75.9%,82.5%
COc1cnc2c(c1)C(=O)c1c-2n(CCCN2CCN(CCO)CC2)c(=O)c2cc([N+](=O)[O-])ccc12,-26.3% (active),-85.7% (active),73.1%,-1.88% (active),-84.2% (active),44.4%,53.9%,37.8%,102%,108%,66%,54%,36.6%,97.2%,25.1%,37.8%,-5.96% (active),-5.14% (active),0.798% (active)
O=C(O)c1cccc2c1C(=O)N(c1ccc3c(c1)Cc1ccccc1-3)C2=O,108%,99.9%,91.6%,111%,111%,97.6%,110%,112%,110%,99%,111%,111%,85.6%,100%,113%,109%,104%,104%,101%
Cc1ccc(-c2ccc(/C=C(\C#N)c3nc(-c4ccco4)cs3)o2)cc1,69.2%,102%,84.9%,99.6%,98.7%,100%,87.8%,87.5%,112%,104%,52.1%,97.1%,79%,69.9%,98.6%,94.5%,106%,79.1%,94.6%
CN(CSc1ccc(Cl)cc1)c1ccc(CSc2ccc(Cl)cc2)cc1,62.8%,96.8%,86%,84.7%,53.6%,38.4%,70.9%,84%,79.9%,78.1%,86.8%,36.9%,26.6%,87.1%,87.4%,44.7%,71.8%,6.37% (active),8.87% (active)
Cc1cccc2c1NC(=O)[C@@]21[C@H](C(=O)c2ccccc2)[C@]2(C(=O)Nc3ccccc32)[C@H]2CCCN21,9.8% [100 µM] (active),3.18% [100 µM] (active),-25.4% [100 µM] (active),-5.94% [100 µM] (active),1.7% [100 µM] (active),21.7% [100 µM],31% [100 µM],22.5% [100 µM],46.4% [100 µM],18.1% [100 µM],30.6% [100 µM],10.3% [100 µM],30.5% [100 µM],39% [100 µM],5.91% [100 µM] (active),11.6% [100 µM],39.8% [100 µM],5.86% [100 µM] (active),12.3% [100 µM]
Fc1cccc(-c2[nH]nc3nc(Nc4cccnc4)sc23)c1,37.1%,14.5%,47.5%,40.2%,38.6%,33.1%,33%,57.2%,68.6%,46.6%,57%,58.5%,46.2%,77.3%,61.5%,21.4%,84.2%,28.8%,48.5%
Nc1c2c(nc3ccc(Cl)cc13)CC(c1ccc(O)cc1)CC2=O (centres undefined),29.3%,101%,30.5%,45.8%,47.2%,49.2%,23.6%,32.8%,57%,61.3%,29.8%,58.7%,60%,81.5%,49.4%,48.3%,86.5%,43.4%,46.9%
C/C(Cc1ccc(Cl)cc1)=C(/c1ccc(Cl)cc1)c1ccc(OCCN2CCCC2)cc1,28.3%,22.1%,78.2%,89.8%,58.3%,65.4%,93.1%,95.6%,98.2%,105%,91.2%,81.6%,68.1%,96.1%,93.8%,75.9%,103%,66%,59.7%
Cn1cc(-c2nc(-c3cn(C)c4ncccc34)cs2)c2cc(F)ccc21,21.3%,8.87% (active),29.1%,46.4%,31.8%,47.1%,24.7%,41.7%,50.9%,31.1%,55.3%,46%,51.1%,46.3%,47.4%,20.8%,44.8%,40%,35.6%
C=C(C)[C@@H]1CC[C@]2(C)CC[C@]3(C)[C@H](CC[C@@H]4[C@@]5(C)CCCNC(C)(C)[C@@H]5CC[C@]43C)[C@@H]12,19.2%,3.37% (active),85.9%,96.3%,11.9%,78.9%,98.4%,105%,105%,119%,103%,82.1%,88.2%,142%,95.5%,75.3%,79.7%,52%,46.6%
O=c1[nH]ncc(Br)c1Br,15.7%,-35.1% (active),79.8%,72.4%,30.9%,65.7%,69.4%,87.3%,14.7%,45.1%,78.8%,63.6%,52%,65.8%,87.3%,86.4%,108%,27.6%,35.4%
Cc1ccc(S(=O)(=O)Nc2ccc(-c3cc(-c4cccc(F)c4)c(C#N)c(=O)[nH]3)cc2)cc1,58.2%,54.6%,85%,84.3%,71%,68.8%,82%,60.3%,97.4%,112%,83.4%,83.7%,68.6%,115%,91.3%,60.2%,85.2%,68.4%,76.9%
